For eight compounds, growth results are on record in PubChem BioAssay (NCI).

Some test systems named below: DU-145 prostate; K-562 leukemia; MALME-3M melanoma; MDA-MB-231 breast; RXF 393 renal; SF-268 CNS; SF-295 CNS; SF-539 CNS; UACC-257 melanoma; M14 melanoma; HCT-15 colon; HT29 colon; SNB-75 CNS; SNB-19 CNS; U251 CNS; PC-3 prostate; UACC-62 melanoma; LOX IMVI melanoma; SK-MEL-5 melanoma; SK-MEL-28 melanoma.
Holding throughout (assay): NCI-60 one-dose screen, 48 h (100 = growth as untreated, 0 = no growth, -100 = all killed)
What all share (conditions): 10 µM unless noted

About 83,000 compounds went through this panel and 20% of them were active in at least one assay; those are over-represented in the sample as a whole.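 Interpretation: 100, growth as untreated; towards 0, rising growth inhibition; 0, no net growth; 0 to -100, cell death. Compounds scoring below 10 were considered active.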 Values without a mark were called inactive. Active and inactive are the calls of the source.

As to `Fc1ccc(-c2nc(-c3ccc(-c4nc5ccc(F)cc5[nH]4)cc3)no2)cc1`, the growth in the assay with DU-145 prostate is 39.4%; in the assay on K-562 leukemia, 63%; in the assay with MALME-3M melanoma, 68.3%; in the assay with MDA-MB-231 breast, 74.3%; with RXF 393 renal, 79.8%; in the assay with SF-268 CNS it was 66.1%. Moreover, the growth in the assay with SF-295 CNS is 73.4%; in the assay with SF-539 CNS it was 69.2%; with UACC-257 melanoma it was 87.8%; in the assay with M14 melanoma, 62.3%; in the assay on HCT-15 colon, 86.1%; with HT29 colon, 84.7%. In addition, the growth with SNB-75 CNS is 57.6%; in the assay on SNB-19 CNS it was 82.5%; in the assay with U251 CNS it was 82.9%; with PC-3 prostate it was 68.7%; in the assay with UACC-62 melanoma it was 75.5%; in the assay with LOX IMVI melanoma, 43.5%.
In the case of `CCCCCCCCN=C(NCCCCCCCC)SCc1cccc2ccccc12`, the growth in the assay on DU-145 prostate is -74.3% (active); in the assay with K-562 leukemia, -13.4% (active); in the assay on MALME-3M melanoma it was -44.3% (active); in the assay on MDA-MB-231 breast, -92.6% (active); in the assay with RXF 393 renal it was -78.6% (active); in the assay on SF-268 CNS, -90.8% (active). For the same compound, the growth was -85.1% (active) in the assay with SF-295 CNS; -87.1% (active) with SF-539 CNS; -77.7% (active) in the assay with UACC-257 melanoma; -86.6% (active) in the assay on M14 melanoma; -78.1% (active) with HCT-15 colon; -24.4% (active) with HT29 colon. Moreover, the growth with SNB-75 CNS was -88.4% (active); in the assay on SNB-19 CNS it was -88.4% (active); in the assay on U251 CNS, -98.7% (active); in the assay with PC-3 prostate, -93.2% (active); in the assay with SK-MEL-5 melanoma, -95.3% (active); with UACC-62 melanoma it was -82.2% (active). For the same compound, the growth in the assay on LOX IMVI melanoma was -96% (active); with SK-MEL-28 melanoma, -87.8% (active).
Consider `NNC(=O)CSc1nc2scc(-c3ccccc3)c2c(=O)n1-c1ccccc1`, for which the growth with DU-145 prostate was 111%; in the assay on K-562 leukemia, 89.9%; in the assay on MALME-3M melanoma, 155%; in the assay with MDA-MB-231 breast it was 86.6%; in the assay on RXF 393 renal, -50.2% (active); in the assay on SF-268 CNS, 85.6%. For the same compound, the growth was 144% in the assay with SF-295 CNS; 96.5% in the assay with SF-539 CNS; 129% in the assay on UACC-257 melanoma; 112% in the assay on M14 melanoma; 101% in the assay on HCT-15 colon; 121% in the assay with HT29 colon. The growth in the assay on SNB-75 CNS was 88.3%; in the assay with SNB-19 CNS it was 107%; in the assay with U251 CNS it was 103%; in the assay on PC-3 prostate, 80.5%; in the assay with SK-MEL-5 melanoma it was 88.4%; in the assay on UACC-62 melanoma it was 90.2%. Moreover, the growth is 78.7% in the assay on LOX IMVI melanoma and 111% in the assay on SK-MEL-28 melanoma.
Consider `COc1ccc(-n2c(COc3ccc(F)cc3)n[nH]c2=S)cc1`, for which the growth with DU-145 prostate is 112%; with K-562 leukemia, 129%; with MALME-3M melanoma it was 115%; with MDA-MB-231 breast, 89.3%; in the assay on RXF 393 renal, 80.3%; with SF-268 CNS, 97.8%. The growth was 74.1% in the assay on SF-295 CNS; 101% with SF-539 CNS; 186% in the assay on UACC-257 melanoma; 112% in the assay with M14 melanoma; 114% with HCT-15 colon; 103% with HT29 colon. For the same compound, the growth with SNB-75 CNS is 97.7%; in the assay with SNB-19 CNS, 106%; in the assay on U251 CNS it was 97.4%; in the assay on PC-3 prostate, 154%; in the assay with SK-MEL-5 melanoma, 105%; in the assay on UACC-62 melanoma, 98.6%. Moreover, the figures for the growth in the assay with LOX IMVI melanoma and in the assay with SK-MEL-28 melanoma were 104% and 127%, respectively.
For the compound `Nc1nc(N)c2cc(NCc3ccc(Cl)c(Cl)c3)ccc2n1`, the growth with DU-145 prostate is -94.8% (active); with K-562 leukemia, -62.2% (active); in the assay with MALME-3M melanoma, -64.9% (active); with MDA-MB-231 breast, -86.8% (active); in the assay with RXF 393 renal, -82.7% (active); with SF-268 CNS, -83.2% (active). Moreover, the growth was -80.5% (active) in the assay on SF-295 CNS; -89.9% (active) in the assay on SF-539 CNS; -83% (active) in the assay with UACC-257 melanoma; -84% (active) in the assay with M14 melanoma; -80% (active) in the assay on HCT-15 colon; -76.3% (active) in the assay on HT29 colon. The growth in the assay with SNB-75 CNS is -97.1% (active); in the assay with SNB-19 CNS it was -85.6% (active); with U251 CNS, -94.5% (active); in the assay on PC-3 prostate it was -88.7% (active); in the assay on SK-MEL-5 melanoma, -97.5% (active); in the assay with UACC-62 melanoma, -84% (active). Also, the growth was -80.4% (active) in the assay on LOX IMVI melanoma and -94.1% (active) with SK-MEL-28 melanoma.
As to `Cc1[nH]c2ccccc2c1C1=CC(=O)C=CC1=O`, the growth in the assay with DU-145 prostate was 103%; in the assay with K-562 leukemia, 33.4%; in the assay with MALME-3M melanoma, 123%; in the assay with MDA-MB-231 breast it was 87.7%; in the assay with RXF 393 renal, 115%; in the assay with SF-268 CNS, 83.7%. For the same compound, the growth in the assay on SF-295 CNS is 127%; in the assay with SF-539 CNS it was 79.1%; with UACC-257 melanoma, 91.6%; with M14 melanoma, 79.4%; with HCT-15 colon, 74.6%; in the assay on HT29 colon, 105%. Besides, the growth with SNB-75 CNS is 82.8%; with SNB-19 CNS it was 93%; with U251 CNS, 72.4%; with PC-3 prostate, 79.3%; in the assay with SK-MEL-5 melanoma it was 85.6%; in the assay with UACC-62 melanoma, 75.9%. Besides, the growth with LOX IMVI melanoma was 79.1%; in the assay on SK-MEL-28 melanoma it was 104%.
For the compound `CC(=O)Oc1c(Cl)c(Cl)c(Cl)c(Cl)c1Cl`, the growth in the assay with DU-145 prostate is 105%; with K-562 leukemia, 101%; with MALME-3M melanoma, 91.7%; in the assay with MDA-MB-231 breast, 86.3%; in the assay with RXF 393 renal, 116%; in the assay with SF-268 CNS, 96.1%. The growth is 97.7% in the assay with SF-295 CNS; 86.3% in the assay with SF-539 CNS; 94.1% with UACC-257 melanoma; 105% in the assay with M14 melanoma; 95% in the assay with HCT-15 colon; 99.9% with HT29 colon. In addition, the growth in the assay on SNB-75 CNS was 80.1%; in the assay with SNB-19 CNS it was 96.3%; in the assay on U251 CNS, 94.7%; with PC-3 prostate, 91.1%; in the assay with SK-MEL-5 melanoma, 102%; in the assay on UACC-62 melanoma, 88%. In addition, the results for the growth with LOX IMVI melanoma and in the assay on SK-MEL-28 melanoma were 93.1% and 104%, respectively.
Turning to `O=C(Nc1cccc(N=Cc2c(O)ccc3ccccc23)c1)c1ccccc1`, the growth was 98.2% in the assay with DU-145 prostate; 97.3% with K-562 leukemia; 102% in the assay on MALME-3M melanoma; 94.1% in the assay with MDA-MB-231 breast; 90.4% in the assay on RXF 393 renal; 89.1% in the assay on SF-268 CNS. The growth in the assay with SF-295 CNS is 95.2%; with SF-539 CNS, 90.5%; in the assay on UACC-257 melanoma, 91.6%; with M14 melanoma, 91.1%; with HCT-15 colon it was 93.6%; in the assay with HT29 colon, 90.9%. The growth with SNB-75 CNS is 77.9%; with SNB-19 CNS, 101%; in the assay with U251 CNS, 92.6%; in the assay with PC-3 prostate, 86.9%; with SK-MEL-5 melanoma it was 91.3%; in the assay on UACC-62 melanoma, 94.4%. Also, the growth was 96.1% with LOX IMVI melanoma and 107% in the assay with SK-MEL-28 melanoma.
